Data from PubChem BioAssay AID1159580 (chemical genetic matrix, 2015).
In all, about 5,500 compounds went through this assay and about 2,000 (36%) were called active. Another 18% or so got no clear call; they are omitted. No stated cut-off is given here; in the data, active means normalized growth mostly below about 0.91 (no sharp cut-off); inconclusive means no clear call, values can overlap the other calls; inactive means mostly above about 0.92. The list shows a part of the results.

Assay: chemical genetic growth profiling, strain panel (AID 1159580);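 further: tested at 20 µM; growth read once vehicle control cultures reached saturation at 30 °C; 1 = growth at the plate median or of vehicle wells; lower values mean less growth of the strain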
Conditions: growth OD
[1] = S. cerevisiae deletion strains, locus YAL013W, strain DEP1, active compounds read low
[2] = S. cerevisiae deletion strains, locus YDL101C, strain DUN1, active compounds read low
[3] = S. cerevisiae deletion strains, locus YDR150W, strain NUM1, active compounds read low
[4] = S. cerevisiae deletion strains, locus YHR030C, strain SLT2, active compounds read low
[5] = S. cerevisiae deletion strains, locus YJR075W, strain HOC1, active compounds read low
[6] = S. cerevisiae deletion strains, locus YNL153C, strain GIM3, active compounds read low
[7] = S. cerevisiae deletion strains, locus YNL322C, strain KRE1, active compounds read low
[8] = S. cerevisiae deletion strains, locus YPL241C, strain CIN2, active compounds read low

Measured: normalized growth

O=[N+]([O-])c1ccc(NCCCCCO)nc1
inactive: [1] 0.988 | S. cerevisiae deletion strains, locus YBR229C, strain ROT2, active compounds read low 0.98 | S. cerevisiae deletion strains, locus YCL061C, strain MRC1, active compounds read low 0.977 | [2] 0.966 | S. cerevisiae deletion strains, locus YDL134C, strain PPH21, active compounds read low 0.998 | [3] 0.975 | S. cerevisiae deletion strains, locus YEL061C, strain CIN8, active compounds read low 1.03 | S. cerevisiae deletion strains, locus YGR078C, strain PAC10, active compounds read low 0.987 | [4] 0.974 | S. cerevisiae deletion strains, locus YHR087W, strain rtc3, active compounds read low 1.05 | S. cerevisiae deletion strains, locus YJL187C, strain SWE1, active compounds read low 1 | S. cerevisiae deletion strains, locus YJR043C, strain POL32, active compounds read low 0.981 | [5] 1.02 | S. cerevisiae deletion strains, locus YKL190W, strain CNB1, active compounds read low 1.01 | S. cerevisiae deletion strains, locus YLR039C, strain RIC1, active compounds read low 0.936 | S. cerevisiae deletion strains, locus YLR058C, strain SHM2 (second series), active compounds read low 0.993 | S. cerevisiae deletion strains, locus YLR085C, strain ARP6, active compounds read low 0.993 | S. cerevisiae deletion strains, locus YLR262C, strain YPT6, active compounds read low 1.01 | S. cerevisiae deletion strains, locus YML094W, strain GIM5, active compounds read low 1.04 | S. cerevisiae deletion strains, locus YMR219W, strain ESC1, active compounds read low 1.01 | S. cerevisiae deletion strains, locus YMR263W, strain SAP30, active compounds read low 0.999 | S. cerevisiae deletion strains, locus YMR307W, strain GAS1, active compounds read low 1.07 | [6] 0.986 | S. cerevisiae deletion strains, locus YNL298W, strain CLA4 (second series), active compounds read low 0.967 | [7] 0.992 | S. cerevisiae deletion strains, locus YNR030W, strain Alg12, active compounds read low 0.99 | S. cerevisiae deletion strains, locus YOL006C, strain TOP1, active compounds read low 0.955 | S. cerevisiae deletion strains, locus YPL055C, strain LGE1, active compounds read low 1.04 | [8] 0.974 | S. cerevisiae deletion strains, locus YPR135W, strain CTF4, active compounds read low 0.958 | S. cerevisiae strains, strain wild type, active compounds read low 0.996

Nc1nc(SCc2ccc([N+](=O)[O-])cc2)c2ncn([C@@H]3O[C@H](CO)[C@H](O)C3O)c2n1 (stereo partly specified)
inactive: [1] 1.01 | S. cerevisiae deletion strains, locus YAL040C, strain CLN3, active compounds read low 1.02 | S. cerevisiae deletion strains, locus YCL061C, strain MRC1 (second series), active compounds read low 1 | [3] 0.994 | S. cerevisiae deletion strains, locus YER002W, strain NOP16, active compounds read low 1 | S. cerevisiae deletion strains, locus YGR229C, strain SMI1, active compounds read low 1.04 | [5] 0.995 | [6] 0.989 | S. cerevisiae deletion strains, locus YNL175C, strain NOP13, active compounds read low 0.996 | S. cerevisiae deletion strains, locus YNL197C, strain WHI3, active compounds read low 1 | S. cerevisiae deletion strains, locus YNL224C, strain SQS1, active compounds read low 1 | [7] 1.02 | S. cerevisiae deletion strains, locus YOR083W, strain WHI5 (second series), active compounds read low 0.998 | [8] 1

O=[N+]([O-])c1ccc(NCc2ccc(Cl)c(Cl)c2)nc1
inactive: S. cerevisiae deletion strains, locus YAR019C, strain CDC15, active compounds read low 0.931 | S. cerevisiae deletion strains, locus YBL105C, strain PKC1, active compounds read low 0.936 | S. cerevisiae deletion strains, locus YBR135W, strain CKS1, active compounds read low 0.936 | S. cerevisiae deletion strains, locus YBR136W, strain MEC1, active compounds read low 0.944 | S. cerevisiae deletion strains, locus YBR160W, strain CDC28, active compounds read low 0.941 | S. cerevisiae deletion strains, locus YDL017W, strain CDC7, active compounds read low 0.946 | S. cerevisiae deletion strains, locus YDL028C, strain MPS1, active compounds read low 0.946 | [2] 0.925 | S. cerevisiae deletion strains, locus YDL108W, strain KIN28, active compounds read low 0.942 | S. cerevisiae deletion strains, locus YDL132W, strain cdc53, active compounds read low 0.919 | S. cerevisiae deletion strains, locus YDL214C, strain PRR2, active compounds read low 0.857 | S. cerevisiae deletion strains, locus YDR052C, strain DBF4, active compounds read low 0.953 | S. cerevisiae deletion strains, locus YDR054C, strain cdc34, active compounds read low 0.918 | S. cerevisiae deletion strains, locus YDR226W, strain ADK1, active compounds read low 0.937 | S. cerevisiae deletion strains, locus YDR477W, strain SNF1, active compounds read low 0.882 | S. cerevisiae deletion strains, locus YER123W, strain YCK3, active compounds read low 0.862 | S. cerevisiae deletion strains, locus YER133W, strain GLC7, active compounds read low 0.842 | S. cerevisiae deletion strains, locus YFL009W, strain cdc4, active compounds read low 0.923 | S. cerevisiae deletion strains, locus YFL029C, strain CAK1, active compounds read low 0.931 | S. cerevisiae deletion strains, locus YFR003C, strain YPI1, active compounds read low 0.944 | S. cerevisiae deletion strains, locus YFR019W, strain FAB1, active compounds read low 0.907 | S. cerevisiae deletion strains, locus YFR028C, strain CDC14, active compounds read low 0.917 | S. cerevisiae deletion strains, locus YGR040W, strain KSS1, active compounds read low 0.884 | S. cerevisiae deletion strains, locus YGR052W, strain FMP48, active compounds read low 0.861 | S. cerevisiae deletion strains, locus YGR092W, strain DBF2, active compounds read low 0.852 | S. cerevisiae deletion strains, locus YHR079C, strain IRE1, active compounds read low 0.78 | S. cerevisiae deletion strains, locus YHR082C, strain KSP1, active compounds read low 0.906 | S. cerevisiae deletion strains, locus YHR205W, strain SCH9, active compounds read low 0.81 | S. cerevisiae deletion strains, locus YIL147C, strain SLN1, active compounds read low 0.94 | S. cerevisiae deletion strains, locus YJL095W, strain BCK1, active compounds read low 0.774 | S. cerevisiae deletion strains, locus YJL128C, strain PBS2, active compounds read low 0.839 | S. cerevisiae deletion strains, locus YJL157C, strain FAR1, active compounds read low 0.883 | S. cerevisiae deletion strains, locus YJR016C, strain ILV3, active compounds read low 0.939 | S. cerevisiae deletion strains, locus YJR066W, strain TOR1 (second series), active compounds read low 0.892 | S. cerevisiae deletion strains, locus YJR066W, strain TOR1, active compounds read low 0.898 | S. cerevisiae deletion strains, locus YKL048C, strain ELM1, active compounds read low 0.913 | S. cerevisiae deletion strains, locus YKL067W, strain YNK1, active compounds read low 0.891 | S. cerevisiae deletion strains, locus YKL101W, strain HSL1, active compounds read low 0.875 | S. cerevisiae deletion strains, locus YKL193C, strain SDS22, active compounds read low 0.935 | S. cerevisiae deletion strains, locus YKL203C, strain TOR2, active compounds read low 0.948 | S. cerevisiae deletion strains, locus YLR133W, strain CKI1, active compounds read low 0.911 | S. cerevisiae deletion strains, locus YLR403W, strain SFP1, active compounds read low 0.865 | S. cerevisiae deletion strains, locus YML070W, strain DAK1, active compounds read low 0.854 | S. cerevisiae deletion strains, locus YMR001C, strain CDC5, active compounds read low 0.938 | S. cerevisiae deletion strains, locus YMR205C, strain PFK2 (second series), active compounds read low 0.875 | S. cerevisiae deletion strains, locus YMR277W, strain FCP1, active compounds read low 0.932 | S. cerevisiae deletion strains, locus YNL006W, strain LST8, active compounds read low 0.916 | S. cerevisiae deletion strains, locus YNL020C, strain ARK1, active compounds read low 0.893 | S. cerevisiae deletion strains, locus YNL161W, strain CBK1, active compounds read low 0.93 | S. cerevisiae deletion strains, locus YNL183C, strain NPR1, active compounds read low 0.934 | S. cerevisiae deletion strains, locus YNL207W, strain RIO2, active compounds read low 0.937 | S. cerevisiae deletion strains, locus YNL222W, strain SSU72, active compounds read low 0.927 | S. cerevisiae deletion strains, locus YNL307C, strain MCK1 (second series), active compounds read low 0.91 | S. cerevisiae deletion strains, locus YOL078W, strain AVO1, active compounds read low 0.926 | S. cerevisiae deletion strains, locus YOL136C, strain PFK27, active compounds read low 0.864 | S. cerevisiae deletion strains, locus YOR061W, strain CKA2, active compounds read low 0.884 | S. cerevisiae deletion strains, locus YOR119C, strain RIO1, active compounds read low 0.949 | S. cerevisiae deletion strains, locus YOR231W, strain MKK1, active compounds read low 0.87 | S. cerevisiae deletion strains, locus YOR329C, strain SCD5, active compounds read low 0.933 | S. cerevisiae deletion strains, locus YPL031C, strain PHO85, active compounds read low 0.88 | S. cerevisiae deletion strains, locus YPL153C, strain RAD53, active compounds read low 0.895 | S. cerevisiae deletion strains, locus YPL204W, strain HRR25, active compounds read low 0.869 | S. cerevisiae deletion strains, locus YPL209C, strain IPL1, active compounds read low 0.943 | S. cerevisiae deletion strains, locus YPR025C, strain CCL1, active compounds read low 0.93 | S. cerevisiae deletion strains, locus YPR106W, strain ISR1, active compounds read low 0.918 | S. cerevisiae deletion strains, locus YPR111W, strain DBF20, active compounds read low 0.909 | S. cerevisiae deletion strains, strain NNK1, active compounds read low 0.891 | S. cerevisiae deletion strains, strain TSCII, active compounds read low 0.93
active: [4] 0.733 | S. cerevisiae deletion strains, locus YLR113W, strain HOG1, active compounds read low 0.657 | S. cerevisiae deletion strains, locus YPL256C, strain CLN2, active compounds read low 0.763
